The record followed here is PubChem BioAssay AID1376 (SRMLSC, 2008).

Structures are written as SMILES. Where “and” joins values, the source holds several entries; their conditions need not be identical. Equal values may be shown once. About 530 (0.24%) of roughly 220,000 compounds were called active. Shown is part of a subset that was picked to be rich in actives. Measured potencies and affinities stand elsewhere. Unmarked numbers belong to inactive results. No stated cut-off is given here; in the data, active means inhibition above about 13%; inconclusive means no clear call, values can overlap the other calls; inactive means below that.

Bifunctional protein GlmU (Mycobacterium tuberculosis (strain ATCC 25618 / H37Rv)), sequence (P9WMN3 whole entry, looked up): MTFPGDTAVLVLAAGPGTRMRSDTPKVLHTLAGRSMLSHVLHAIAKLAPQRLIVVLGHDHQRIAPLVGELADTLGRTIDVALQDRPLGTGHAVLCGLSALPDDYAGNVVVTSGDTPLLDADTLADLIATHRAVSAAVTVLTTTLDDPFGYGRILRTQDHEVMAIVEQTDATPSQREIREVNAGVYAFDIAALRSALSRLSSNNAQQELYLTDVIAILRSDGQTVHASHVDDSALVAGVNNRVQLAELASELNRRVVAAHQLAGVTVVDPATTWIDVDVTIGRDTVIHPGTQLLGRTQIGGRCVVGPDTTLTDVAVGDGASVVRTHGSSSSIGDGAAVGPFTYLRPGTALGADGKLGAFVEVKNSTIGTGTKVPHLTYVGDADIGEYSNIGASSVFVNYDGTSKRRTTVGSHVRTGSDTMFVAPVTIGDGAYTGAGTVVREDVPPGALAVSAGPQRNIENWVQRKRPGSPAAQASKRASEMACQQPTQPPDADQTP

The test has as its target Bifunctional protein GlmU (Mycobacterium tuberculosis (strain ATCC 25618 / H37Rv)) (UniProt P9WMN3). Put plainly: inhibition of mycobacterial GlmU enzyme – biochemical, glucosamine-1-phosphate acetyltransferase (AID 1376).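 Further: 0% = complete reaction with vehicle and 100% = reaction without substrate.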 Particulars: M. tuberculosis GlmU acetyltransferase enzyme assay; hits give high values;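 tested at 30 µM in the primary screen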.
In the case of `CCNCCNc1ccc(Cl)cc1[N+](=O)[O-]`, the inhibition was 0.23%.

With `Cc1ccc(NC(=O)CS(=O)CC(=O)NC2CCN(Cc3ccccc3)CC2)c(C)c1` (centres undefined), the inhibition is 5.17%.

As to `COc1cc(NC(=O)c2cc3nc(-c4ccccc4)cc(-c4ccccc4)n3n2)cc(OC)c1OC`, the inhibition was -2.98%.

Consider `CC(=O)Nc1ccc(S(=O)(=O)N(C)c2ccccc2)cc1`, for which the inhibition is -1.32%.

With `O=[N+]([O-])c1c(Nc2ccccn2)cc(Cl)c2nonc12`, the inhibition was -2.44%.

`CCOC(=O)N1CCN(c2c(NCc3ccc(N(C)C)cc3)c(=O)c2=O)CC1`: the inhibition is -1.67%.

Consider `COc1ccc(C(=O)Cc2ccc(OC)c(OC)c2)cc1`, for which the inhibition is 0.95%.

With `O=C(NC(=S)NNC(=O)c1ccccc1O)c1cccnc1`, the inhibition was 12.9% (active).

As for `Cc1ccc(NC(=O)CN2C(=O)N/C(=C/c3cc(C)n(-c4cccc(C(=O)O)c4)c3C)C2=O)cc1`, the inhibition was 14.9% (active).

With `CCn1c(C)nc2cc(C(=O)N/N=C/c3ccc(O)c(O)c3O)ccc21`, the inhibition is 12.9% (active).

For `CCOc1c(O)ccc(/C=C2\SC(=S)NC2=O)c1[N+](=O)[O-]`, the inhibition is 12.8% (active).

With `CCCN1C(=O)c2cc(C(=O)Nc3ccccc3OC)ccc2C1Nc1ccccc1OC` (centres undefined), the inhibition is -4.43%.

Regarding `CC(c1ccccc1)C1CC(=O)N(c2ccc(C(=O)O)cc2)C1=O` (centres undefined), the inhibition was -1.47%.

Consider `CC1=CC(C)C(C(=O)O)C(C(=O)O)C1` (centres undefined), for which the inhibition was 4.72%.

In the case of `COC(C[C@@H]1O[C@@H]1C(=O)[C@@H](C)OCc1ccccc1)OC`, the inhibition is 14.7% (active).

`Cc1ccc(C(=O)NC(=S)NNC(=O)CC#N)cc1`: the inhibition is -2.12%.

For `COCCCNc1nc(SCc2ccccc2)nc2sc3c(c12)CCC3`, the inhibition is 12.8% (active).

For the molecule `CCOC(=O)C1Nc2c(F)cc(C)cc2C2C=CCC12` (centres undefined), the inhibition was 3.49%.

On to `COc1ccc2c(c1)CCc1c(C(=O)N3CCCCCC3)noc1-2`, for which the inhibition is 0.33%.

Consider `CCC(=O)Nc1c(C)cc(C)cc1Cl`, for which the inhibition is 2.67%.

With `CCC(=NC(C)c1ccccc1)c1c(O)n(C)c(=O)n(C)c1=O` (centres undefined), the inhibition is -3.09%.

For `N#CC(C#N)=Cc1cccn1-c1ccc(S(N)(=O)=O)cc1`, the inhibition is -1.86%.

On to `CN(C)S(=O)(=O)c1cccc(NC(=O)/C=C/c2ccccc2[N+](=O)[O-])c1`, for which the inhibition is 6.53%.

For `COc1ccc(N)c2c1C(=O)c1ccccc1C2=O`, the inhibition was 11.8%.

Regarding `Cc1ccc(NC(=O)CN2C(=O)S/C(=C\c3cc(C)n(-c4cccc(C(=O)O)c4)c3C)C2=O)cc1`, the inhibition is 0.24%.

`CCc1ccc2[nH]c(=O)c(CN(CCN(CC)CC)C(=O)NC3CCCCC3)cc2c1`: the inhibition was -7.06%.

In the case of `COc1ccc2cc3cc(C(=O)NCCCN4CCc5ccccc5C4)sc3nc2c1`, the inhibition was -12.5%.

Regarding `O=C(Nc1ccc2nc(-c3ccco3)c(-c3ccco3)nc2c1)N1CCCCCC1`, the inhibition is 14.8% (active).

For the molecule `Nc1ncnc2c1ncn2[C@@H]1O[C@H](CO)[C@@H](O)[C@H]1O`, the inhibition was -4.56%.

For the molecule `CCCCN(C)CCC(=O)Nc1ccc(F)c(F)c1`, the inhibition was 0.07%.

With `O=C(NCC1CCCO1)c1nc2c(nnn2Cc2ccccc2Cl)c(=O)[nH]1` (centres undefined), the inhibition is -1.69%.

With `COc1ccc(/C=N/Nc2nc3ccccc3s2)cc1O`, the inhibition was -3.48%.

Turning to `CS(=O)(=O)N1CCC(C(=O)Nc2ccc(C(F)(F)F)cc2)CC1`, the inhibition is -0.68%.

On to `CC1=C(C(=O)Nc2ccccn2)C(c2ccc(Cl)cc2)NC(=S)N1` (centres undefined), for which the inhibition is 2.47%.

As for `CCOc1ccc(Nc2nc3ccccc3c(=O)s2)cc1`, the inhibition was 13.8% (active).

Regarding `Cc1noc(C)c1COC(=O)CCOc1ccccc1`, the inhibition is 13.2% (active).

For `O=C(CSc1ccccn1)N/N=C/c1cc([N+](=O)[O-])ccc1O`, the inhibition was 4.16%.

In the case of `CCOc1ccc(N=Nc2c(=O)[nH]n3c(=O)c4c([nH]c23)CCCC4)cc1`, the inhibition was 4.96%.

Take `O=c1oc2ccccc2c2oc3cc(O)c(O)cc3c12`: the inhibition was 2.91%.

Turning to `O=C(O)CSc1nc2ccccc2s1`, the inhibition is -6.75% and -0.54%.

Consider `O=c1cc[nH]c2c(C(F)(F)F)cccc12`, for which the inhibition is 2.39%.

Consider `CCS(=O)(=O)N1CCN(CC(=O)NC2CCCCC2)CC1`, for which the inhibition is 2.03%.

Take `N#CCCn1cc(C(=O)Nc2ccccc2Br)c(-c2cc3ccccc3o2)n1`: the inhibition is -0.21%.

In the case of `O=C1/C(=C/C=C/c2ccco2)SC(=S)N1c1ccc(O)cc1`, the inhibition is 7.16%.

Take `CN(C)S(=O)(=O)c1ccc(C(=O)N2CCOCC2)cc1`: the inhibition was 9.61%.

As for `CCOC(=O)C1CCN(C(=O)Nc2ccc3nc(-c4ccco4)c(-c4ccco4)nc3c2)CC1`, the inhibition is 11.1%.

Take `CCOc1ccc(N(CC(=O)NCC2CCCO2)C(=O)CCC(=O)Nc2nccs2)cc1` (centres undefined): the inhibition was -0.08%.

For `COCCNC(=O)c1cc2c(=O)n3cccc(C)c3nc2n1C`, the inhibition was 3.57%.

Turning to `O=C(O)CCCCCCCC(=O)O`, the inhibition was -3.59%.

Take `Cc1ccc(C2=CSC3=NS(=O)(=O)CCN23)cc1`: the inhibition was -2.55%.

Take `O=C(Nc1ccc2nc(-c3ccco3)c(-c3ccco3)nc2c1)N1CCN(c2ccccn2)CC1`: the inhibition is 12.6%.

In the case of `O=C1C(Cl)=C(Nc2ccccc2)C(=O)c2ccccc21`, the inhibition was -4.13%.

As to `O=C(O[C@@H]1OC2COC(=O)c3cc(O)c(O)c(O)c3-c3c(cc(O)c(O)c3O)C(=O)O[C@@H]([C@H]1O)[C@@H]2O)c1cc(O)c(O)c(O)c1`, the inhibition was 30.4%.

With `N#CC12CCCCC1CC1CCCCC1(C#N)N2CCO` (centres undefined), the inhibition was 0.23%.

For the molecule `COC(=O)N1CCN(CCc2ccccc2)CC1`, the inhibition was 0.78%.

On to `O=C(CSc1nnc(-c2cccs2)n1-c1ccccc1)NCc1ccc2c(c1)OCO2`, for which the inhibition was 4.61%.

For `CC(C)C1NC(=S)N(C2CCCCC2)C1=O` (centres undefined), the inhibition is 1.15%.

As to `CCn1c2ccccc2c2cc(NC(=O)CSc3nnc(-c4ccc(OC)c(OC)c4)n3N)ccc21`, the inhibition was 3.95%.

As for `CCOC(=O)CSc1nc(C)c(C(C)=O)cc1C(N)=O`, the inhibition is 1.16%.
